Compound activity: PubChem, The Scripps Research Institute Molecular Screening Center
TEAD-YAP inh = TEAD-YAP interaction inhibition, primary screen, TEAD-YAP interaction inhibitor project, luminescence, HEK-TIYL cells. inhibition, % at 9.12 µM. TEAD-Gal4/YAP UAS-luciferase luminescence. AID 1259422, 2018. actives 1.4% (n = 640,000); in the data active means inhibition above about 32%
GPR151 activ = activators of human GPR151, primary screen, cell-based, PathHunter beta-arrestin, luminescence; PathHunter beta-arrestin GPR151 cells; activation, % at 11.2 µM; actives 1% (n = 650,000); AID 1508602, 2020; in the data active means activation above about 4.9%
FBW7 act = FBW7 E3 ligase activators, primary screen, biochemical, AlphaScreen, human; F-box/WD repeat-containing protein 7 (Homo sapiens), Q969H0; AlphaScreen FBW7–phospho-cyclin E peptide binding, activator screen; normalized activity (activation), % at 26.1 µM; actives 0.13% (n = 650,000); in the data active means normalized activity above about 1.9%;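 further: purified mutant Fbw7 with reduced substrate affinity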
Target sequence (Q969H0 whole entry, looked up): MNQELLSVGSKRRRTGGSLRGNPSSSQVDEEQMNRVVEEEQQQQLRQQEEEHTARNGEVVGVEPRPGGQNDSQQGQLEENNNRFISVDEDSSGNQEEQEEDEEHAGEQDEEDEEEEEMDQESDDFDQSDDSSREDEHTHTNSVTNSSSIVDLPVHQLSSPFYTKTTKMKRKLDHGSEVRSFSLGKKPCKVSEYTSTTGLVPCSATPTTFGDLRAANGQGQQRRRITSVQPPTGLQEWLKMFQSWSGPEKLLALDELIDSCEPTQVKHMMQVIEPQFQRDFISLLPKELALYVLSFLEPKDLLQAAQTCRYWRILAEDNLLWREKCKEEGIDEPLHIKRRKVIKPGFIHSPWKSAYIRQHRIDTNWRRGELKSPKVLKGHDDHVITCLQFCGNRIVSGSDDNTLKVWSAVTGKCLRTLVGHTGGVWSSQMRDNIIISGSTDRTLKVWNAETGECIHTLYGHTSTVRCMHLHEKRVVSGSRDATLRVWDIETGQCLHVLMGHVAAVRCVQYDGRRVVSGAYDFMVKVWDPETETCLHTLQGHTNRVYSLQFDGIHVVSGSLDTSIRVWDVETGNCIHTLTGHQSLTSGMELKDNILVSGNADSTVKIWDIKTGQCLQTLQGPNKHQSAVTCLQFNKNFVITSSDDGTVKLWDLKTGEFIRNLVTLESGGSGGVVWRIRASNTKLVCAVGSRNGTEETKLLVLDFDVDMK
MITF inh = MITF inhibitors, primary screen, biochemical, AlphaScreen, human | AlphaScreen MITF homodimerization, bead proximity signal | inhibition, % at 2.6 µM | actives 0.91% (n = 650,000) | AID 1259374, 2018; in the data active means inhibition above about 50%
A number is an active result; . = inactive; ! = not confirmed by another sample. In the library only some 3.5% were active in any assay of this set; here they are far more common.

SMILES	TEAD-YAP inh	GPR151 activ	FBW7 act	MITF inh
O=C(NCc1cccnc1)c1nn2c(C(F)(F)F)cc(-c3ccccc3)nc2c1Br	.	.	.	.
C=CCNC(=O)c1cc(-c2ccc(O)cc2)on1	33.8	.	.	.
COc1ccc(C2NC(=O)NC(C)=C2C(=O)Nc2ccc(Br)cc2)cc1 (stereo not drawn)	46.8	.	.	.
CC(=O)Nc1ccc(Nc2nc(-c3c(C)nc4cc(C)ccn34)cs2)cc1	57	.	.	.
CN1CCN(c2cc(-c3ccncc3)nc(-c3cccnc3)n2)CC1	61	.	.	.
CCOC(=O)c1cc2c(=O)n3ccccc3nc2n(CCOC)c1=NC(=O)C1CCCCC1	37	.	.	.
CNC(=O)/C(C#N)=C/c1c(Oc2ccccc2C)nc2c(C)cccn2c1=O	46.6	.	.	.
O=C(Cn1cc2c(n1)CCCC2)N1CCc2ccccc2C1	.	.	.	.
COC(=O)c1ccc(Nc2cc(C)nc3ccc(Cl)cc23)cc1	49	.	.	.
Cc1ccc(NC(=O)c2ccc(Nc3nc(-c4ccccc4)c4cc(C)ccc4n3)cc2)cc1	.	.	.	.
CCOc1ccccc1N(C)C(=O)Cc1c(C(=O)O)[nH]c2ccccc12	.	.	.	.
CCOc1ccc(-c2cc(=O)c3ccc(NC(=O)c4ccco4)cc3o2)cc1	.	.	.	.
CCC(=O)Nc1ccc2nn(-c3ccccc3)nc2c1	37	.	.	.
CS(=O)(=O)c1ccccc1CN1CCC(NCC2CC2)CC1	.	.	.	.
FC(F)(F)c1cccc(CNc2ccnc(NCCN3CCOCC3)n2)c1	.	.	.	.
COCCn1c(SCC#N)nnc1-c1cnccn1	.	.	.	.
Nc1ccc(-c2nc3ccc(N)cc3s2)cc1	.	.	.	.
CCOC(=O)c1sc2ncn(-n3cccc3)c(=O)c2c1C	.	.	.	.
Cc1ccc(-c2cc(C(=O)N/N=C/c3cccc(O)c3)[nH]n2)cc1	35	.	.	.
C=CCNS(=O)(=O)c1cc(C(=O)Nc2ccc(Oc3ccccc3)cc2)ccc1F	66.5	.	.	.
CC1(Cc2ccc(C(F)(F)F)o2)C(=O)Nc2ccc(-c3cccnc3)cc21 (stereo not drawn)	40	.	.	.
Cc1ccc2onc(CNC(=O)N3CCC(C)CC3)c2c1	.	.	.	.
Clc1ccc(-c2cnc3ccc(NCCc4cccnc4)nn23)cc1	52	.	.	.
CC(C)c1ccc2nc3sc(C(=O)Nc4nccs4)c(N)c3cc2c1	66	.	.	.
COc1ccccc1CNc1ccccc1F	.	.	2.2	.
SMILES	TEAD-YAP inh	GPR151 activ	FBW7 act	MITF inh
CSc1ccc(/C=C/C(=O)NNC(=O)CN2CCCc3ccccc32)cc1	.	.	.	.
O=[N+]([O-])c1ccc(CN2CCC(N3CCCC3)CC2)cc1	.	.	.	.
CC(C)(C)c1ccc(S(=O)(=O)N2CCN(c3cccc(C(F)(F)F)c3)CC2)cc1	.	.	.	.
N#Cc1ccc(NC(=O)c2cc(-c3ccc(O)cc3)on2)cc1	.	.	2.3	.
Cc1ccccc1C(=O)Nc1sc2c(c1C(=O)O)CCC(C(C)(C)C)C2 (stereo not drawn)	.	.	.	.
Cc1cc(NC(=O)C(C)n2c3ccccc3c3nc(=O)cc(C)n32)ccc1Br (stereo not drawn)	.	.	.	.
CCOC(=O)N1CCN(Cc2cccc(C)c2)CC1	.	.	.	.
CN(CC1COCCO1)C(=O)c1cc(COc2ccc3ncccc3c2)on1 (stereo not drawn)	50	.	.	.
Cc1cc(OCC(=O)Nc2ccc3oc(-c4cccnc4)nc3c2)cc(C)c1Cl	.	.	.	.
c1ccc(-c2ncn(-c3ccc(Nc4nccc(-c5cccc(N6CCOCC6)c5)n4)cc3)n2)nc1	80.2	.	.	.
CCNS(=O)(=O)c1ccc(NC(=S)Nc2ccc(F)c(Cl)c2)cc1	.	.	.	.
COc1ccc(NSc2ccccc2[N+](=O)[O-])cc1	.	.	.	.
Cc1ccnc(NC(c2ccccc2C)c2ccc3cccnc3c2O)c1 (stereo not drawn)	90	.	.	.
S=c1[nH]nc(-c2ccccc2)n1-c1ccccc1	.	.	.	.
CCOC(=O)C(NC(=O)CC)(Nc1sc2c(c1C(=O)OC)CCN(C)C2)C(F)(F)F (stereo not drawn)	.	.	3.4	.
CC(NS(=O)(=O)c1ccc(Cl)cc1)C(N)=O (stereo not drawn)	.	.	.	.
O=C(CN1CCOCC1)Nc1ccc(Br)cn1	.	.	.	.
Nc1nonc1C(=O)N/N=C\c1ccc(O)c(O)c1	.	.	.	.
COc1ccc(NC(=O)c2cc3cc(OC)ccc3oc2=Nc2ccc(C(=O)O)cc2)c(OC)c1	.	.	.	.
COc1cc(N)ccc1NC(=O)C(C)C	.	.	.	.
O=C(NC1CCCCC1)C1C2C=CC3(CN(Cc4cccnc4)C(=O)C13)O2 (stereo not drawn)	.	.	.	.
COc1ccc(CN2CCc3ccccc3C2)c(OC)c1	.	.	.	.
COc1cc(/C=C2\SC(N)=NC2=O)ccc1OCC(=O)Nc1ccc(C)cc1	34	.	.	.
COc1ccccc1C(=O)O/N=C(\N)c1ccccn1	38	.	.	.
C1=Nc2ccccc2SC(c2cccnc2)=C1	86	.	.	.
SMILES	TEAD-YAP inh	GPR151 activ	FBW7 act	MITF inh
Cc1nc(C)c(C(=O)NC(C)c2cnn(-c3ccccn3)c2C)s1 (stereo not drawn)	45.1	.	.	.
c1cncc(-c2cc(N3CCCCC3)nc(-c3cccnc3)n2)c1	.	.	.	.
COc1ccc(CNS(=O)(=O)c2ccc(Cl)c(OC)c2)cc1	.	.	.	.
O=C(CSc1nnc(-c2ccccc2)n1-n1cccc1)Nc1nccs1	37.8	.	.	.
c1ccc(CCNc2ccc3ncc(-c4ccc5c(c4)OCO5)n3n2)nc1	48	.	.	.
CCCN1C(=O)CCc2cc(NC(=O)NCCc3ccc(OC)cc3)ccc21	.	.	.	.
Cc1ccc(C(=O)c2ccc(N)cc2)cc1C	52	.	.	.
CC(C)n1cnc2c(NC3CCN(Cc4ccccc4)CC3)nc(Nc3cnccn3)nc21	76	.	.	.
CCN(CC)C1=CC(=[N+]2CCCC2)CC(C)(C)C1	60	.	.	.
c1nc(NC2CC2)c2[nH]c(Nc3ccc(N4CCOCC4)cc3)nc2n1	35	.	.	.
